Test results: PubChem BioAssay (NCI)
The panel holds about 83,000 compounds, 20% with a hit somewhere; the sample as a whole holds those more often.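 Note: values are percent growth. 100 is the growth of untreated cells, values between 100 and 0 indicate rising inhibition; between -100 and 0 indicates cell death.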 Activity calls are given as the source filed them. How the source made its calls: active means growth percent below 10; inactive means the rest.

tested on: HL-60(TB) leukemia; assay: NCI-60 one-dose screen, 48 h (100 = growth as untreated, 0 = no growth, -100 = all killed); settings: 10 µM unless noted

| Compound | growth |
| --- | --- |
| N#Cc1c(-c2ccccc2)cc(-c2ccccc2)n(CC(=O)O)c1=O | 23.6% (inactive) |
| Brc1cccc(-c2cc(-c3ccc4nccnc4c3)[nH]n2)c1 | 14.9% [25 µM] (inactive) |
| NCCSSC/C=C\CSSCCN | 59.1% (inactive) |
| COc1ccc2[nH]cc(-c3nonc3-c3c[nH]c4ccc(Br)cc34)c2c1 | 76.1% (inactive) |
| CCNCc1ccc(O)c2ncccc12 | 13.1% (inactive) |
| CSc1nc(NCc2ccccc2)c(C#N)c(-c2cccc([N+](=O)[O-])c2)n1 | 107% (inactive) |
| COc1ccc(Cn2cc3c(c2-c2ccccc2)CCc2cnoc2-3)cc1N | -19.8% (active) |
| Clc1ccc(N2N=C(c3cccc(Nc4ccncc4)c3)CC2c2ccc(Br)cc2)cc1 (stereo not given) | 0.656% (active) |
| Cc1ccc2cnc(N)c(C#Cc3cc(C(=O)Nc4ccc(CN5CCN(C)CC5)c(C(F)(F)F)c4)cnc3C)c2c1 | 30% (inactive) |
| O=C(Nc1ccc2c(c1)OCO2)C(=O)c1c[nH]c2cc(F)ccc12 | 53.5% (inactive) |
| COc1ccc(C(=O)COc2cccc(/C=C3\CSc4ccccc4C3=O)c2)cc1 | -55.5% (active) |
| O=c1c2cc(F)ccc2sc2c(NCCO)nc3ccccc3c12 | 91.9% (inactive) |
| CCCCOc1nc2ccc(Cl)cc2cc1/C=C/C(=O)/C=C/c1ccc(OC)cc1 | 89.5% (inactive) |
| CC(=O)N(CCCCCCN(C(C)=O)C(C)=O)C(C)=O | 108% [100 µM] (inactive) |
| Clc1ncnc2scc(C3COc4ccccc4O3)c12 (stereo not given) | 102% (inactive) |
| COC(=O)[C@@H](OC)[C@@H]1Cc2cc3cc(OC4CC(OC5CC(O)C(O)C(C)O5)C(O)C(C)O4)c(C)c(O)c3c(O)c2C(=O)[C@H]1OC1CC(OC2CC(OC3CC(C)(O)C(O)C(C)O3)C(O)C(C)O2)C(O)C(C)O1 (stereo not given in full) | -33.5% (active) |
| c1ccc(-c2nc3nonc3nc2-c2ccccc2)cc1 | 85.3% (inactive) |
| COc1ccc(C2=C(c3cccc(OC)c3)C(=O)c3ccc(C)nc3C2=O)cc1 | 41.1% (inactive) |
| N#Cc1c(-c2ccc(Br)cc2)nc2c(N=Nc3ccc(S(N)(=O)=O)cc3)c(N)nn2c1N | 38.1% (inactive) |
| C[C@@H]1N=C(c2ccc3ccccc3n2)Nc2nc3ccccn3c2C1=O | 97.6% (inactive) |

| Compound | growth |
| --- | --- |
| Clc1nc(Cl)c2c3c(sc2n1)CCCC3 | -14.2% (active) |
| O=C1C(Nc2ccc(Cl)cc2)=C(I)C(=O)c2ncccc21 | -45.8% (active) |
| CCOC(=O)C/C(=N\Nc1cc(=O)[nH]c2ccc(Cl)cc12)C(=O)OCC | 90.6% (inactive) |
| CCC(=O)OCc1cccc(OC)c1 | 53.7% (inactive) |
| COc1cc(-c2nc(NC(C)=O)sc2-c2ccnc(NCCNS(=O)(=O)c3ccccc3)n2)ccc1Cl | -22.3% (active) |
| CC[C@@H]1NC(=O)[C@H]([C@H](O)[C@H](C)C/C=C/c2ccc(CN3C(=O)CCCC3=O)cc2)N(C)C(=O)[C@H](C(C)C)N(C)C(=O)[C@H](CC(C)C)N(C)C(=O)[C@H](CC(C)C)N(C)C(=O)[C@@H](C)NC(=O)[C@H](C)NC(=O)[C@H](CC(C)C)N(C)C(=O)[C@H](C(C)C)NC(=O)[C@H](CC(C)C)N(C)C(=O)CN(C)C1=O | 61.3% (inactive) |
| O=[N+]([O-])c1ccc(N/N=C\c2ccc(O)cc2O)nc1 | 0.875% (active) |
| Brc1ccc(SCN(CSc2ccc(Br)cc2)Cc2ccccc2)cc1 | 40.3% (inactive) |
| COc1cc(N)ccc1Nc1c2ccccc2nc2ccccc12 | 48.2% (inactive) |
| Cc1ccc(/C=C2\CN(C(=O)CCN3CCC(=NO)CC3)C/C(=C\c3ccc(C)cc3)C2=O)cc1 | -11.3% (active) |
| O=C(NC1CCOCC1)c1ccc2c(c1)CN(c1ncc(Cc3cccc(-n4cccn4)c3)s1)CC2 | 68.7% (inactive) |
| CCC(=C(c1ccc(OCCCN(C)C)cc1)c1ccc(OCCCN(C)C)cc1)c1ccc(Cl)cc1 | -55.3% (active) |
| COc1cc(CN)ccc1O | 73.9% (inactive) |
| COc1cccc(Nc2nccc(Nc3ccc4[nH]ncc4c3)n2)c1 | -62.3% (active) |
| COC(=O)c1c[n+]([O-])ccc1OC | 106% (inactive) |
| COc1cc2c3c(c4c5ccccc5[nH]c4c2c(OC)c1OC)C(=O)N(CCN1CCCCC1)C3=O | 63% (inactive) |
| CN(C)c1ccc2nc3ccc(=[N+](C)C)cc-3oc2c1 | -21% (active) |
| CC(C)C(=O)Nc1n[nH]c2cc(-c3cccc(NS(=O)(=O)C4CC4)c3)ccc12 | 64.3% (inactive) |
| COc1cccc(-c2nc(-c3ccc(N)cc3)co2)c1 | 52.9% (inactive) |
| C/C=C/C1OCC(CC)C(CCC)O1 (stereo not given) | 88.1% (inactive) |
